Measured values from PubChem BioAssay.
Unmarked numbers belong to inactive results. No rule for the calls is given here.

These compounds were tested against Pantothenate synthetase (Mycobacterium tuberculosis (strain ATCC 25618 / H37Rv)) (UniProt P9WIL5) (assay: Recombinant Mtb pantothenate synthetase (PanC) inhibitors, coupled enzyme, confirmatory (AID 375;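 also: 0% = full reaction with vehicle and 100% = no enzyme background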)). Settings: coupled enzyme assay; at 10 µM, hits give high values.
Chain of Pantothenate synthetase (Mycobacterium tuberculosis (strain ATCC 25618 / H37Rv)) (P9WIL5 whole entry, looked up): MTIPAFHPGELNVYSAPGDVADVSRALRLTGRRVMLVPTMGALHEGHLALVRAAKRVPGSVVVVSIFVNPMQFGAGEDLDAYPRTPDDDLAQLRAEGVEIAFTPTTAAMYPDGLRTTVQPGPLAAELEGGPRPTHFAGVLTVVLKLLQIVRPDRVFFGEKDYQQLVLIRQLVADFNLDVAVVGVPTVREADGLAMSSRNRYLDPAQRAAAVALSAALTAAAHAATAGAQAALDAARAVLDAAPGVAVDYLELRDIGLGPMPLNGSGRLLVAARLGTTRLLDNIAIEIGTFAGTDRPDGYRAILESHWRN

Row | SMILES | inhibition [%]
1 | COc1ccc(CN2C(=O)c3cccnc3C2Nc2cc(Cl)ccc2OC)cc1 (centres undefined) | 3
2 | Cc1ncc([N+](=O)[O-])n1CC(O)CCl (centres undefined) | 0
3 | CC(Oc1ccc2oc(-c3ccccc3)c(C(=O)O)c2c1)C(=O)O (centres undefined) | 0
4 | CCN(CC)CCNC(=O)c1ccc(NC(C)=O)cc1 | 0
5 | C=CCOC(=O)CCC(=O)Nc1cc(OC)nc(OC)n1 | 0
6 | COC1CCCCC1NS(=O)(=O)c1ccccc1 (centres undefined) | 0
7 | O=S(=O)(NCC1CCCO1)c1ccc(S(=O)(=O)N2CCc3ccccc3C2)cc1 (centres undefined) | 5
8 | CCN(CC)CCN1C(=O)C(=O)/C(=C(/O)c2c(C)[nH]c(C(=O)OC)c2C)C1c1ccccc1OC (centres undefined) | 0
9 | CCOC(=O)c1c(N)sc(C(=O)N2CCOCC2)c1C | 4
10 | CN=C(Nc1ccc2c(c1)OCO2)SC1CC(=O)N(c2ccccc2)C1=O (centres undefined) | 0
11 | COc1ccc(-n2c(=O)cc(N3CCN(Cc4ccccc4)CC3)[nH]c2=O)cc1 | 0
12 | CCCn1c(=O)c2ccccc2n2c(SCCOc3ccccc3F)nnc12 | 0
13 | O=C1CCCC2=C1C(c1ccsc1)CC(=O)N2c1ccccc1 (centres undefined) | 0
14 | CCCCNC(=O)OCCNC(=O)NC | 0
15 | COc1ccc(N2C(=O)CCC(C(=O)N3CCCCC3)C2c2ccc(OC)c(OC)c2)cc1 (centres undefined) | 6
16 | CCOc1ccc2nc(SCC#N)c(C#N)cc2c1 | 0
17 | O=C(Cn1ncc2c(=O)oc3ccccc3c21)NCCCN1CCCC1=O | 0
18 | CCC(=O)N1CCN(CCN=CC2=C(O)CC(C)(C)CC2=O)CC1 | 0
19 | COc1ccc2oc(=O)c(C(=O)N3CCN(c4ccccc4F)CC3)cc2c1 | 0
20 | c1ccc2c(c1)CCCC2C1=NCCN1 (centres undefined) | 0
21 | O=C(COC(=O)CCC1CCCC1)Nc1ccc(Cl)cn1 | 2
22 | O=C(O)CC1NC(=O)N(c2ccccc2)C1=O (centres undefined) | 0
23 | CCN(CC)C(=O)c1ccc(O)c(OC)c1 | 0
24 | CCn1c(=O)n(CC(=O)Nc2cc(OC)ccc2OC)c(=O)c2ccccc21 | 10
